Measured values as given in PubChem BioAssay AID1159580 (chemical genetic matrix, 2015).
Where “and” joins values, the source holds several entries; their conditions need not be identical. Equal entries are not always repeated. In all, about 5,500 compounds went through this assay and about 2,000 (36%) were called active. Another 18% or so got no clear call; they are omitted. No stated cut-off is given here; in the data, active means normalized growth mostly below about 0.91 (no sharp cut-off); inconclusive means no clear call, values can overlap the other calls; inactive means mostly above about 0.92. This is one part of the list.

Assay: chemical genetic growth profiling, strain panel (AID 1159580);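 further: tested at 20 µM; growth read once vehicle control cultures reached saturation at 30 °C; 1 = growth at the plate median or of vehicle wells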
Details: S. cerevisiae deletion strains, growth OD

Measured: normalized growth

CCOc1ccc(C(=O)c2ccc(O)c(O)c2O)cc1
inactive: locus YAL030W, strain snc1, stronger effect = lower value 0.936 | locus YBR009C, strain hhf1, stronger effect = lower value 0.926 | locus YBR021W, strain FUR4, stronger effect = lower value 0.926 | locus YBR171W, strain sec66, stronger effect = lower value 0.899 | locus YBR229C, strain ROT2, stronger effect = lower value 0.979 | locus YCL011C, strain gbp2, stronger effect = lower value 0.945 | locus YCL016C, strain dcc1, stronger effect = lower value 0.919 | locus YCL069W, strain vba3, stronger effect = lower value 0.96 | locus YCR088W, strain abp1, stronger effect = lower value 0.949 | locus YDL005C, strain med2, stronger effect = lower value 0.973 | locus YDL035C, strain GPR1, stronger effect = lower value 0.899 | locus YDL040C, strain nat1, stronger effect = lower value 0.971 | locus YDR001C, strain nth1, stronger effect = lower value 0.963 | locus YDR159W, strain sac3, stronger effect = lower value 0.924 | locus YDR195W, strain ref2 1.04 | locus YDR297W, strain sur2, stronger effect = lower value 0.928 | locus YDR388W, stronger effect = lower value 0.955 | locus YDR392W, strain spt3, stronger effect = lower value 0.87 | locus YEL037C, strain rad23, stronger effect = lower value 0.928 | locus YEL061C, strain CIN8 (second series), stronger effect = lower value 0.958 | locus YER016W, strain bim1, stronger effect = lower value 0.924 | locus YER110C, stronger effect = lower value 0.989 | locus YER155C, strain BEM2 (second series), stronger effect = lower value 0.902 | locus YER155C, strain BEM2, stronger effect = lower value 0.991 | locus YER167W, strain BCK2, stronger effect = lower value 0.953 | locus YGL078C, strain dbp3, stronger effect = lower value 0.965 | locus YGL167C, strain pmr1, stronger effect = lower value 0.917 | locus YGL227W, strain vid30, stronger effect = lower value 0.982 | locus YGL240W, strain doc1, stronger effect = lower value 0.955 | locus YGL253W, strain hxk2, stronger effect = lower value 0.928 | locus YGR252W, strain gcn5, stronger effect = lower value 0.861 | locus YHR013C, strain ard1, stronger effect = lower value 0.852 | locus YHR079C, strain IRE1, stronger effect = lower value 0.898 | locus YHR094C, strain hxt1, stronger effect = lower value 0.993 | locus YIL066C, strain RNR3, stronger effect = lower value 0.88 | locus YIL073C, strain SPO22, stronger effect = lower value 0.848 | locus YIL125W, strain kgd1, stronger effect = lower value 0.951 | locus YIR030C, strain dcg1, stronger effect = lower value 0.976 | locus YJL092W, strain hpr5, stronger effect = lower value 0.955 | locus YJL115W, strain asf1, stronger effect = lower value 0.966 | locus YJL129C, strain trk1, stronger effect = lower value 0.944 | locus YJL134W, strain LCB3, stronger effect = lower value 0.968 | locus YJL154C, strain vps35, stronger effect = lower value 0.953 | locus YJL166W, strain qcr8, stronger effect = lower value 0.933 | locus YJL168C, strain set2, stronger effect = lower value 0.963 | locus YJR075W, strain HOC1, stronger effect = lower value 0.928 | locus YKL009W, strain mrt4, stronger effect = lower value 0.983 | locus YKL068W, stronger effect = lower value 0.97 | locus YKL085W, strain MDH1 (second series), stronger effect = lower value 0.967 | locus YKL085W, strain MDH1, stronger effect = lower value 0.967 | locus YKR001C, strain vps1, stronger effect = lower value 0.916 | locus YKR026C, strain gcn3, stronger effect = lower value 0.941 | locus YKR091W, strain srl3, stronger effect = lower value 0.965 | locus YLL001W, strain dnm1, stronger effect = lower value 0.932 | locus YLL026W, stronger effect = lower value 0.952 | locus YLL041C, strain sdh2, stronger effect = lower value 0.937 | locus YLR027C, strain aat2, stronger effect = lower value 0.947 | locus YLR039C, strain RIC1, stronger effect = lower value 0.777 | locus YLR102C, strain apc9, stronger effect = lower value 0.995 | locus YLR113W, strain HOG1, stronger effect = lower value 0.903 | locus YLR258W, strain gsy2, stronger effect = lower value 0.934 | locus YLR262C, strain YPT6, stronger effect = lower value 0.896 | locus YLR320W, strain mms22, stronger effect = lower value 0.88 | locus YLR370C, strain arc18, stronger effect = lower value 0.95 | locus YLR384C, strain iki3, stronger effect = lower value 0.936 | locus YML032C, strain rad52, stronger effect = lower value 0.994 | locus YML120C, strain ndi1, stronger effect = lower value 0.928 | locus YML124C, strain tub3, stronger effect = lower value 0.967 | locus YMR078C, strain ctf18, stronger effect = lower value 0.965 | locus YMR125W, strain sto1, stronger effect = lower value 0.958 | locus YMR129W, stronger effect = lower value 0.963 | locus YMR307W, strain GAS1, stronger effect = lower value 0.787 | locus YNL067W, strain RPL9B, stronger effect = lower value 0.869 | locus YNL071W, strain lat1, stronger effect = lower value 0.963 | locus YNL183C, strain NPR1, stronger effect = lower value 0.852 | locus YNL248C, strain rpa49, stronger effect = lower value 0.98 | locus YNL250W, strain rad50, stronger effect = lower value 0.981 | locus YNL298W, strain CLA4, stronger effect = lower value 0.941 | locus YNL307C, strain MCK1, stronger effect = lower value 0.951 | locus YNL322C, strain KRE1 (second series), stronger effect = lower value 0.943 | locus YNR049C, strain mso1, stronger effect = lower value 0.954 | locus YOL006C, strain TOP1, stronger effect = lower value 0.656 | locus YOL012C, strain htz1 0.425 | locus YOR070C, strain gyp1, stronger effect = lower value 0.941 | locus YOR080W, strain dia2, stronger effect = lower value 0.954 | locus YOR136W, strain idh2, stronger effect = lower value 0.962 | locus YOR184W, strain ser1, stronger effect = lower value 0.882 | locus YOR231W, strain MKK1, stronger effect = lower value 0.931 | locus YOR270C, strain vph1, stronger effect = lower value 0.81 | locus YOR316C, strain cot1, stronger effect = lower value 0.983 | locus YPL055C, strain LGE1, stronger effect = lower value 0.841 | locus YPL240C, strain hsp82, stronger effect = lower value 0.949 | locus YPL241C, strain CIN2, stronger effect = lower value 0.969 | locus YPL256C, strain CLN2, stronger effect = lower value 0.984 | locus YPR119W, strain clb2, stronger effect = lower value 0.991 | locus YPR141C, strain kar3, stronger effect = lower value 0.964
active: locus YAL021C, strain ccr4, stronger effect = lower value 0.754 | locus YAL026C, strain drs2, stronger effect = lower value 0.844 | locus YBL061C, strain skt5, stronger effect = lower value 0.898 | locus YBR023C, strain chs3, stronger effect = lower value 0.84 | locus YBR231C, strain swc5, stronger effect = lower value 0.829 | locus YBR279W, strain paf1, stronger effect = lower value 0.927 | locus YCL029C, strain bik1, stronger effect = lower value 0.857 | locus YCL061C, strain MRC1, stronger effect = lower value 0.908 | locus YDL074C, strain BRE1, stronger effect = lower value 0.741 | locus YDL101C, strain DUN1, stronger effect = lower value 0.849 | locus YDL134C, strain PPH21, stronger effect = lower value 0.853 | locus YDL185W, strain tfp1, stronger effect = lower value 0.845 | locus YDL192W, strain arf1, stronger effect = lower value 0.868 | locus YDR069C, strain doa4, stronger effect = lower value 0.703 | locus YDR101C, strain arx1, stronger effect = lower value 0.911 | locus YDR137W, strain rgp1, stronger effect = lower value 0.701 | locus YDR162C, strain NBP2, stronger effect = lower value 0.823 | locus YDR318W, strain mcm21, stronger effect = lower value 0.907 | locus YDR334W, strain swr1, stronger effect = lower value 0.877 | locus YDR335W, strain msn5, stronger effect = lower value 0.858 | locus YDR502C, strain sam2, stronger effect = lower value 0.861 | locus YEL003W, strain gim4, stronger effect = lower value 0.893 | locus YEL061C, strain CIN8, stronger effect = lower value 0.901 | locus YER015W, strain faa2, stronger effect = lower value 0.883 | locus YER111C, strain swi4, stronger effect = lower value 0.72 | locus YFR010W, strain ubp6, stronger effect = lower value 0.854 | locus YGL086W, strain mad1, stronger effect = lower value 0.86 | locus YGL173C, strain kem1, stronger effect = lower value 0.853 | locus YGL248W, strain PDE1, stronger effect = lower value 0.837 | locus YGR078C, strain PAC10, stronger effect = lower value 0.821 | locus YGR135W, strain pre9, stronger effect = lower value 0.85 | locus YHR027C, strain rpn1, stronger effect = lower value 0.869 | locus YHR030C, strain SLT2, stronger effect = lower value 0.824 | locus YHR079C, strain IRE1 (second series), stronger effect = lower value 0.902 | locus YHR129C, strain ARP1, stronger effect = lower value 0.826 | locus YHR142W, strain chs7, stronger effect = lower value 0.786 | locus YHR200W, strain rpn10, stronger effect = lower value 0.886 | locus YJL095W, strain BCK1 (second series), stronger effect = lower value 0.908 | locus YJL095W, strain BCK1, stronger effect = lower value 0.784 and 0.833 | locus YJL164C, strain tpk1, stronger effect = lower value 0.877 | locus YJL187C, strain SWE1 (second series), stronger effect = lower value 0.632 | locus YJL187C, strain SWE1, stronger effect = lower value 0.915 | locus YJR066W, strain TOR1, stronger effect = lower value 0.812 | locus YKL160W, strain elf1, stronger effect = lower value 0.9 | locus YLR058C, strain SHM2, stronger effect = lower value 0.631 | locus YLR221C, strain rsa3, stronger effect = lower value 0.887 | locus YLR262C, strain YPT6 (second series), stronger effect = lower value 0.803 | locus YLR268W, strain sec22, stronger effect = lower value 0.84 | locus YLR330W, strain CHS5, stronger effect = lower value 0.884 | locus YLR342W, strain FKS1, stronger effect = lower value 0.891 | locus YLR357W, strain rsc2, stronger effect = lower value 0.691 | locus YLR371W, strain rom2, stronger effect = lower value 0.776 | locus YLR418C, strain cdc73, stronger effect = lower value 0.715 | locus YML016C, strain PPZ1, stronger effect = lower value 0.83 | locus YMR058W, strain fet3, stronger effect = lower value 0.384 | locus YMR205C, strain PFK2, stronger effect = lower value 0.825 | locus YMR223W, strain ubp8, stronger effect = lower value 0.874 | locus YMR231W, strain pep5, stronger effect = lower value 0.9 | locus YMR263W, strain SAP30, stronger effect = lower value 0.884 | locus YNL153C, strain GIM3, stronger effect = lower value 0.853 | locus YNL209W, strain ssb2, stronger effect = lower value 0.76 | locus YNL233W, strain BNI4, stronger effect = lower value 0.866 | locus YNL271C, strain bni1, stronger effect = lower value 0.911 | locus YNL322C, strain KRE1, stronger effect = lower value 0.821 | locus YNR052C, strain pop2, stronger effect = lower value 0.792 | locus YOL147C, strain pex11, stronger effect = lower value 0.84 | locus YOR001W, strain rrp6, stronger effect = lower value 0.867 | locus YOR061W, strain CKA2, stronger effect = lower value 0.852 | locus YOR069W, strain VPS5, stronger effect = lower value 0.88 | locus YOR083W, strain WHI5, stronger effect = lower value 0.887 | locus YOR106W, strain vam3, stronger effect = lower value 0.711 | locus YOR144C, strain elg1, stronger effect = lower value 0.867 | locus YOR265W, strain rbl2, stronger effect = lower value 0.913 | locus YOR290C, strain snf2, stronger effect = lower value 0.67 | locus YPL051W, strain arl3, stronger effect = lower value 0.807 | locus YPL078C, strain atp4, stronger effect = lower value 0.885 | locus YPL106C, strain sse1, stronger effect = lower value 0.839 | locus YPR163C, strain tif3, stronger effect = lower value 0.901 | locus YPR167C, strain met16, stronger effect = lower value 0.897 | strain wtn01, stronger effect = lower value 0.864
